From PubChem
BAZ2B inh: qHTS Assay for Inhibitors of BAZ2B. Bromodomain adjacent to zinc finger domain protein 2B (Homo sapiens), Q9UIF8. AlphaScreen BAZ2B-H3K14Ac peptide displacement. Potency, µM (highest dose often 114 µM), inactives show at the top dose activity change, negative = inhibition, hits mostly inhibitors. 360,000 tested, 4.4% active. AID 504333, 2011; also: % is scaled to controls: 0 for no effect and ±100 for the full control effect; nearly all actives have a fitted effect of over 60% in size
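AlphaScreen displacement: compounds (up to 110uM) incubated 30 min at room temperature with a preformed 50 nM BAZ2B/50 nM biotinylated H3K14Ac peptide complex in PBS pH 7.4 with Tween-20. Donor and acceptor beads at 10 ug/mL final added, 20 min light-protected before reading.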
JMJD2A Tudor inh: qHTS Assay for Inhibitors of JMJD2A-Tudor Domain; Lysine-specific demethylase 4A (Homo sapiens), O75164; AlphaScreen JMJD2A-Tudor / H3K4me3 peptide binding; Potency, µM (top dose mostly 114 µM), without a hit: at the top dose activity change, negative = inhibition, actives largely listed as inhibitors; 390,000 tested, 4.4% active; also: % is scaled to controls: 0 for no effect and ±100 for the full control effect; nearly all actives have a fitted effect of over 50% in size
G9a block: qHTS Assay for Inhibitors of Histone Lysine Methyltransferase G9a; Potency, µM (doses to about 102 µM), without a hit: at the top dose activity, negative = inhibition, hits mostly inhibitors; 350,000 tested, 8.8% active; Histone-lysine N-methyltransferase EHMT2 (Homo sapiens), Q96KQ7; AID 504332, 2011; G9a H3K9 monomethylation, AlphaScreen, 2 h; also: % is scaled to controls: 0 for no effect and ±100 for the full control effect; nearly all actives have a fitted effect of over 75% in size
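G9a (20 nM) was preincubated 15 min with compound, then reacted 2 h at room temperature with 500 nM biotin-H3K9 peptide and 20 µM SAM. Monomethyl-H3K9 detected by AlphaScreen using anti-H3K9me1 antibody.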
HP1b chromo inh: HTS for Inhibitors of HP1-beta Chromodomain Interactions with Methylated Histone Tails. 390,000 tested, 0.56% active. Chromobox protein homolog 1 (Homo sapiens), P83916. AlphaScreen HP1-beta / biotin-H3K9me3 peptide binding. Potency, µM (top dose mostly 114 µM), inactives show at the top dose activity change, negative = inhibition, most hits filed as inhibitors; also: nearly all actives have a fitted effect of over 70% in size
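AlphaScreen: HP1-beta (50 nM) preformed 30 min with biotin-H3(1-18)K9me3 peptide (50 nM) in PBS pH 7.4, 0.01% Tween-20. Compound added for 30 min at RT, then streptavidin donor/nickel chelate acceptor beads (10 ug/mL) for 30 min.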
GLS inh: qHTS for Inhibitors of Glutaminase (GLS) | Glutaminase kidney isoform, mitochondrial (Homo sapiens), O94925 | GLS enzymatic activity, qHTS titration | Potency, µM (highest dose often 45.5 µM), inactives show top-dose activity change, negative = inhibition, hits mostly inhibitors | 410,000 tested, 0.21% active; also: % is scaled to controls: 0 for no effect and ±100 for the full control effect
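hKGA; 45 mM KH2PO4 pH 8.2 + 0.02% Tween-20; cpd via pin tool; 1 mM Gln soln; GluOx/HRP/Amplex Red; RT 30 min; fluor. t0 & final.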
An asterisk follows results filed as active; ? = inconclusive; · = not tested or not shown; ! = not confirmed by another sample; [ ] = another dose, or the depositor's remark. Hits are enriched below; roughly 10% of the tested compounds scored in any of these assays. Calls follow the shape of the dose curve; as a rule, active = well fitted curve in the direction sought with a large enough effect; inconclusive = small, poorly fitted or top-dose-only effect, or another doubt; inactive = no such curve, though single readings can be large; an effect the other way counts as inactive or inconclusive. Potency is read from the fitted curve at half-maximal effect.

SMILES	BAZ2B inh	JMJD2A Tudor inh	G9a block	HP1b chromo inh	GLS inh
COc1ccc(CN(CC(=O)NC2CCCC2)C(=O)c2ccc(-c3ccccc3)[nH]2)cc1	28.2µM*	?	?	-18.8%	-14.6%
CC1Cc2cc(/C(O)=C3/C(=O)C(=O)N(CCCn4ccnc4)C3c3ccco3)ccc2O1 (stereo unspecified)	?	31.6µM*	?	-6.0%	-12.1%
CN(C)Cc1nc2c([nH]1)c(=O)n(C)c(=O)n2C	-3.8%	3.55µM*	?	23.9%	5.9%
COc1ccc(C(=O)Nc2c(N)nc(SCC(=O)N3CCC(C)CC3)[nH]c2=O)cc1	-3.0%	-4.4%	-4.8%[12.7 µM]	16.9%	32.7%
CCOC(=O)C1=C(C)N(C)C(=O)NC1c1c(C)nn(-c2ccc(C)cc2)c1Cl (stereo unspecified)	-9.9%	-22.7%	6.9%[59 µM]	9.0%	8.7%
Cc1ccc(NC(=S)NNC(=O)c2cccc([N+](=O)[O-])c2)cc1Cl	?	?	12.6µM*	-15.4%	-1.0%
COc1ccc2oc(=O)c(C(=O)N3CCN(C(=O)c4ccco4)CC3)cc2c1	7.8%	79.4µM*	17.8µM*	-6.9%	1.7%
COc1cccc(-n2cn[nH]c2=S)c1	4.2%	?	12.6µM*	30.9%	-3.6%
CC=Cc1cc(OC)c2c(c1)C(C)C(c1ccc(O)c(OC)c1)O2 (stereo unspecified)	·	?	·	-20.0%	8.91µM*
CC(C)Oc1ccc(C(=O)NC(=S)N2CCOCC2)cc1	-9.2%	?	-21.7%[59 µM]	11.6%	-0.7%
CC1(C(=O)NNC(=O)c2cccc([N+](=O)[O-])c2)CC1(Br)Br (stereo unspecified)	-35.1%	-22.8%	20µM*	85.4%	23.5%
COc1ccccc1NC(=O)c1ccccc1NS(=O)(=O)c1cccs1	-18.8%	-1.4%	50.1µM*	42.3%	2.1%
Cc1sc(NC(=O)CSc2n[nH]c(N)n2)c(C#N)c1C	·	-30.6%	·	-3.1%[57 µM]	-3.9%
O=C(CCCCn1c(=S)[nH]c2ccsc2c1=O)NCc1ccco1	-31.9%	25.1µM*	22.4µM*	-14.7%	-1.8%
CC(CC(=O)OCC(=O)NC1CCS(=O)(=O)C1)c1ccccc1 (stereo unspecified)	·	-0.7%	·	16.7%	-10.0%
COc1cccc(-c2nc(CC(=O)O)cs2)c1OC	-7.7%	4.6%[57.1 µM]	-8.3%[12.7 µM]	32.4%	-0.6%
CSc1ncccc1C(=O)OCC(=O)N1CCCC1	·	-19.5%	·	0.9%	-3.0%
O=C(Cc1cccs1)Nc1nnc(SCC(=O)N2CCCCC2)s1	-29.0%	-13.4%[57.1 µM]	-32.1%[12.7 µM]	21.8%	3.6%
Cc1ccc(C2(C)NC(=O)N(CC(=O)NCCC3=CCCCC3)C2=O)cc1 (stereo unspecified)	14.7%	-14.8%	?	58.9%	-12.0%
COc1ccccc1OCCn1c(SCC(=O)O)nc2ccccc21	?	-45.8%	39.8µM*	15.3%	-11.6%
CC(=O)N[C@@H](Cc1c[nH]c2ccccc12)C(=O)OCC(=O)Nc1ccc2c(c1)OCO2	·	-29.7%	·	26.2%	5.7%
COCc1nnc(NC(=O)C2CC(=O)N(c3ccc(C)c(Cl)c3)C2)s1 (stereo unspecified)	-5.3%	-12.8%	15.8µM*	-8.4%	-10.7%
CCC(=O)Nc1nc(C)c(-c2csc(Nc3ccc(C(=O)O)cc3)n2)s1	-16.2%	-24.2%	50.1µM*	20.5%	?
CCOC(=O)CNC(=O)CSc1nc(N)cc(N)n1	-1.4%	-10.1%	-2.5%[59 µM]	20.5%	23.1%
Cc1ccccc1Nc1nc(CSc2nnnn2-c2ccccc2)cs1	-6.2%	-25.8%	39.8µM*	6.3%	5.0%
SMILES	BAZ2B inh	JMJD2A Tudor inh	G9a block	HP1b chromo inh	GLS inh
Cn1c(SCc2cccc3ccccc23)nnc1-c1ccco1	-26.9%	-7.5%	15.8µM*	13.4%	10.0%
CCc1ccc(N2CC(C(=O)OCc3csc(CC(=O)Nc4ccccc4C)n3)CC2=O)cc1 (stereo unspecified)	-3.3%	-19.5%	-7.8%[12.7 µM]	27.7%	-0.5%
Cc1nnsc1C(=O)NNc1ccc(C(C)(C)C)cc1	-14.6%	-21.4%	1.78µM*	11.3%	9.7%
Cc1ccccc1C(=O)c1cn[nH]c1-c1ccccc1O	0.7%	-12.8%	10.5%[2.33 µM]	35.8%	14.2%
CC1CCN(C(=O)COC(=O)CCc2c[nH]c3ccccc23)CC1	·	-10.1%	16.3%	18.0%	2.3%
COc1ccc(C2/C(=C(\O)c3ccc4c(c3)OCCO4)C(=O)C(=O)N2Cc2ccco2)c(OC)c1 (stereo unspecified)	?	?	?	-6.9%	29.7%
COc1ccc(N2CCN(C(=O)COC(=O)COc3cc(C)cc(C)c3)CC2)cc1	?	-33.1%	31.6µM*	-13.9%	-33.4%
Cc1ccccc1CNC(=O)c1csc([C@@H]2O[C@H](CO)[C@@H](O)[C@H]2O)n1	·	·	·	·	7.6%
Cc1[nH]c2ccccc2c1C(=O)CSc1ccc(Cl)cc1	-25.4%	22.4µM*	-30.4%	?	?
Fc1ccc(CNCc2ccccc2Cl)cc1	·	20µM*	2.82µM*	?	2.7%
COc1cc(/C=N/NC(=O)c2cn(-c3cccc(C)n3)cn2)ccc1O	0.4%	-11.3%	-3.2%	22.5%	0.0%
CCCCC/C=C/C=C1/C(=O)C=C[C@@H]1C/C=C\CCCC(=O)O	·	·	22.4µM*!	·	·
CCCCOC(=O)CNc1n[nH]c(=S)[nH]c1=O	-34.9%	-23.9%	-2.8%[12.7 µM]	23.3%	6.9%
Cc1ccc(C2CC(=O)Oc3cc(O)ccc32)cc1 (stereo unspecified)	-6.8%	-2.9%	-0.1%	33.4%	3.6%
O=C1c2ccccc2C(=O)N1Cc1ccc2c(c1)OCO2	16.8%	27.7%	-5.2%[12.7 µM]	33.3%	1.3%
C=CCn1c(-c2cccc(OCC)c2)n[nH]c1=S	-9.2%	22.4µM*	8.91µM*	37.8%	-11.1%
COc1ccccc1OCCSc1nc2ccccc2n1CCC(=O)O	-2.2%	-11.6%	·	18.6%	-1.3%
Cc1ccc(C(=O)N2CCN(c3ccc(NC(=O)COc4ccccc4C)cc3)CC2)cc1	35.5µM*	?	39.8µM*	-17.2%	-9.2%
Cc1ccc(-c2cc(C(=O)Nc3ccc(S(=O)(=O)Nc4nc(C)cc(C)n4)cc3)c3ccccc3n2)cc1	?	-18.5%	50.1µM*	?	0.9%
COc1ccc(C(CNC(=O)c2c(C)nn(Cc3ccccc3)c2Cl)N2CCOCC2)cc1 (stereo unspecified)	4.5%	-15.8%	27.7%[12.7 µM]	28.9%	0.9%
O=C(O)Cc1sc(Nc2ccccc2)nc1-c1ccccc1	-23.5%	-19.8%	?	12.6%	1.5%
O=C(Nc1ccc2nc(-c3ccco3)[nH]c2c1)c1ccco1	?	-25.7%	70.8µM*	37.0%	-2.3%
COc1ccc(N2CCN(C(=O)CSc3ncnc4scc(-c5ccc(C)cc5)c34)CC2)cc1	·	?	·	?	8.9%
